In all, about 18,000 sequences were measured (“TetR repression strength (sort-seq, GFP reporter)”: median about 0.23, highest 2% from about 0.68 on). This excerpt belongs to a sample that is enriched for the highest values.
Biological target: TetR (class B, Tn10) (UniProt P04483)
Experiment: TetR repression strength (sort-seq, GFP reporter) (relative to tetO2 = 1); higher = stronger repression
Settings: E. coli
How it was run: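 Escherichia coli SIG10-MAX cells carried a low-copy plasmid library in which eight operator positions were randomized between a constitutive promoter and sfGFP, and TetR was expressed constitutively. After 5 h of growth at 37 °C in LB with 50 µg/mL chloramphenicol, 10^6 cells were FACS-sorted into 13 fluorescence bins, and each bin was Illumina-sequenced. Repression strength was the top bin index plus one minus the read-weighted mean bin, divided by the value for the unaltered operator. Across three independent transformations, only library members with ≥30 reads in every replicate and a CV ≤0.5 were averaged.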

Sequence of TetR (class B, Tn10) (P04483 whole entry): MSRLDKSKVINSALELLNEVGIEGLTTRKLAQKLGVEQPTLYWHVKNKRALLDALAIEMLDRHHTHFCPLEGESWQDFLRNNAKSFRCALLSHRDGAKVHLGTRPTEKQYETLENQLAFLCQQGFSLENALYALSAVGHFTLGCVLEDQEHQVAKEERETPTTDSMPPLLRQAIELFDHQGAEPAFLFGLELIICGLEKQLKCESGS

| Sequence | TetR repression strength |
| --- | --- |
| TCCCTATCAGTACCTGAGA | 0.867 |
| TCCCCATAAGTGATTGAGA | 0.42 |
| TCCCAGCGAGTTACAGAGA | 0.238 |
| TCCCCACCAGTGAGGGAGA | 0.933 |
| TCCCTGACAGTAGTAGAGA | 0.541 |
| TCCCTAGTAGTGCTTGAGA | 0.594 |
| TCCCGACAAGTTATCGAGA | 0.226 |
| TCCCCTGGAGTTGGGGAGA | 1.09 |
| TCCCTGTCAGTTACTGAGA | 0.327 |
| TCCCTATCAGTGGTGGAGA | 0.402 |
| TCCCACTAAGTGATAGAGA | 0.427 |
| TCCCGTGGAGTAGCAGAGA | 0.169 |
| TCCCGGACAGTTGGAGAGA | 0.299 |
| TCCCGACTAGTTAGCGAGA | 0.682 |
| TCCCGCTAAGTTAGGGAGA | 0.286 |
| TCCCTTAAAGTACACGAGA | 0.377 |
| TCCCTGTTAGTGTGTGAGA | 0.138 |
| TCCCTATGAGTGCTAGAGA | 0.452 |
| TCCCTATCAGTGGTCGAGA | 0.532 |
| TCCCCACAAGTATCAGAGA | 0.752 |
| TCCCTATGAGTAGTAGAGA | 0.204 |
| TCCCGTTAAGTTGCTGAGA | 0.517 |
| TCCCTATGAGTTTAAGAGA | 1.03 |
| TCCCTGCGAGTGATAGAGA | 0.618 |
| TCCCGTGTAGTTGCAGAGA | 0.976 |

| Sequence | TetR repression strength |
| --- | --- |
| TCCCGCTAAGTAGGCGAGA | 0.0386 |
| TCCCTAGTAGTTGTGGAGA | 0.283 |
| TCCCCAAAAGTCTTGGAGA | 0.681 |
| TCCCCAGTAGTGGGGGAGA | 0.14 |
| TCCCGTCGAGTCGTTGAGA | 0.134 |
| TCCCGTAAAGTGTTAGAGA | 0.696 |
| TCCCCGAGAGTCCTAGAGA | 0.235 |
| TCCCGATGAGTATGTGAGA | 0.366 |
| TCCCGGGGAGTTACGGAGA | 0.447 |
| TCCCCAGTAGTCCCTGAGA | 0.945 |
| TCCCATCTAGTGTGTGAGA | 0.253 |
| TCCCTCACAGTGATAGAGA | 0.513 |
| TCCCACCAAGTGAGGGAGA | 0.324 |
| TCCCTATGAGTAGTGGAGA | 0.707 |
| TCCCTGCGAGTGGGGGAGA | 0.264 |
| TCCCCAGGAGTGTCTGAGA | 0.273 |
| TCCCATCAAGTTAATGAGA | 0.0658 |
| TCCCGTGGAGTGCACGAGA | 0.315 |
| TCCCAGAGAGTAGACGAGA | 0.217 |
| TCCCATGAAGTAAGGGAGA | 0.284 |
| TCCCCAGCAGTGAGTGAGA | 0.167 |
| TCCCCTTGAGTATGCGAGA | 1.05 |
| TCCCCGTCAGTGCGCGAGA | 0.229 |
| TCCCTGTGAGTGGACGAGA | 0.227 |
| TCCCGGGTAGTCCGGGAGA | 0.112 |

| Sequence | TetR repression strength |
| --- | --- |
| TCCCAACTAGTCGAAGAGA | 0.267 |
| TCCCCGTGAGTCGATGAGA | 0.313 |
| TCCCAATCAGTGAATGAGA | 0.603 |
| TCCCACTCAGTTAGGGAGA | 0.268 |
| TCCCTGGCAGTGATGGAGA | 0.189 |
| TCCCGCTCAGTGGTAGAGA | 0.428 |
| TCCCACGGAGTCGGCGAGA | 0.148 |
| TCCCGTCTAGTTTGTGAGA | 0.784 |
| TCCCTGTCAGTGGCAGAGA | 0.545 |
| TCCCATTCAGTGATCGAGA | 0.731 |
| TCCCAAACAGTGACAGAGA | 0.622 |
| TCCCATTCAGTCTTTGAGA | 0.228 |
| TCCCAATCAGTGAAAGAGA | 0.686 |
| TCCCAGGGAGTGGAAGAGA | 0.235 |
| TCCCTTGGAGTTAGGGAGA | 0.2 |
| TCCCGCTGAGTGTCAGAGA | 1.09 |
| TCCCGTCAAGTGGTTGAGA | 0.152 |
| TCCCTGTTAGTTTGTGAGA | 0.4 |
| TCCCGTGCAGTCGTGGAGA | 1 |
| TCCCTAGAAGTCCTAGAGA | 0.0793 |
| TCCCGTCTAGTTGAGGAGA | 0.24 |
| TCCCTGTGAGTCGTTGAGA | 0.443 |
| TCCCGATAAGTTTACGAGA | 0.495 |
| TCCCAAGCAGTGACAGAGA | 0.432 |
| TCCCAGTCAGTGGCGGAGA | 0.205 |

| Sequence | TetR repression strength |
| --- | --- |
| TCCCCGTTAGTGTCGGAGA | 0.137 |
| TCCCGTTTAGTGTTAGAGA | 0.222 |
| TCCCTTTTAGTGAGAGAGA | 0.425 |
| TCCCGGCGAGTGGTAGAGA | 0.306 |
| TCCCGTCGAGTTTTTGAGA | 0.363 |
| TCCCTCTCAGTTATCGAGA | 0.603 |
| TCCCAGCAAGTAGGGGAGA | 0.289 |
| TCCCTCTCAGTTATAGAGA | 0.716 |
| TCCCCATCAGTGCTGGAGA | 0.157 |
| TCCCGTTCAGTGCTTGAGA | 0.367 |
| TCCCTACCAGTGCAAGAGA | 0.199 |
| TCCCTGCAAGTCTAGGAGA | 0.171 |
| TCCCTCTCAGTGCTTGAGA | 0.661 |
| TCCCGTCGAGTGAGAGAGA | 0.396 |
| TCCCAACAAGTGAATGAGA | 0.336 |
| TCCCCTCCAGTGGGGGAGA | 0.225 |
| TCCCTTCAAGTGTAAGAGA | 0.158 |
| TCCCTATTAGTAGTGGAGA | 0.683 |
| TCCCAATCAGTCATCGAGA | 0.557 |
| TCCCTAGTAGTAGTGGAGA | 0.159 |
| TCCCGCATAGTACCTGAGA | 0.562 |
| TCCCGGTCAGTAGGCGAGA | 1.01 |
